This is a sample that favours compounds with a hit; in the whole collection about 4% have one here.
Measles CPE: compounds protecting cells from measles virus cytopathic effect, primary screen, measles RdRp inhibitor project, single point, MLSMR library, absorbance; Measles virus-infected cells, CPE protection; 140,000 tested, 1.5% active; protection (pct of control), % at 4 µM; AID 841, 2007; in the data active = protection mostly above about 24%, no sharp cut-off; inactive = mostly below about 26%
HSV augment: enhancers of HSV replication in host cells, fold increase, host cell viability; maximum fold increase; 220,000 tested, 0.005% active; HSV replication augmentation in cells; in the data active = maximum fold increase above about 1.5; tested in PC3 cells
Arbovirus anti: antivirals against arbovirus infection, primary screen, cell-based, full library, 10K replicate subset. 200,000 tested, 0.37% active. inhibition, % at 10 µM. arbovirus infection cell-based antiviral screen. AID 1251, 2008; in the data active = inhibition above about 30%
KCC2 mod: KCC2 cotransporter modulators, thallium flux, primary screen, cell-based, HEK293 KCC2, FluoZin-2 fluorescence, MLSMR | Solute carrier family 12 member 5 (Homo sapiens), Q9H2X9 | KCC2 cells, thallium flux FluoZin-2 fluorescence | B-score of Tl+ flux slope (higher = more flux/activation; lower = inhibition) at 10 µM | 190,000 tested, 2.2% active;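 active = thallium flux slope and its plate-corrected score both differing from the plate sample mean at a set confidence after two filtering rounds, in either direction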;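 also: slope of fluorescence scaled to starting intensity during 10 to 20 s after thallium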
Target sequence (Q9H2X9 whole entry, looked up): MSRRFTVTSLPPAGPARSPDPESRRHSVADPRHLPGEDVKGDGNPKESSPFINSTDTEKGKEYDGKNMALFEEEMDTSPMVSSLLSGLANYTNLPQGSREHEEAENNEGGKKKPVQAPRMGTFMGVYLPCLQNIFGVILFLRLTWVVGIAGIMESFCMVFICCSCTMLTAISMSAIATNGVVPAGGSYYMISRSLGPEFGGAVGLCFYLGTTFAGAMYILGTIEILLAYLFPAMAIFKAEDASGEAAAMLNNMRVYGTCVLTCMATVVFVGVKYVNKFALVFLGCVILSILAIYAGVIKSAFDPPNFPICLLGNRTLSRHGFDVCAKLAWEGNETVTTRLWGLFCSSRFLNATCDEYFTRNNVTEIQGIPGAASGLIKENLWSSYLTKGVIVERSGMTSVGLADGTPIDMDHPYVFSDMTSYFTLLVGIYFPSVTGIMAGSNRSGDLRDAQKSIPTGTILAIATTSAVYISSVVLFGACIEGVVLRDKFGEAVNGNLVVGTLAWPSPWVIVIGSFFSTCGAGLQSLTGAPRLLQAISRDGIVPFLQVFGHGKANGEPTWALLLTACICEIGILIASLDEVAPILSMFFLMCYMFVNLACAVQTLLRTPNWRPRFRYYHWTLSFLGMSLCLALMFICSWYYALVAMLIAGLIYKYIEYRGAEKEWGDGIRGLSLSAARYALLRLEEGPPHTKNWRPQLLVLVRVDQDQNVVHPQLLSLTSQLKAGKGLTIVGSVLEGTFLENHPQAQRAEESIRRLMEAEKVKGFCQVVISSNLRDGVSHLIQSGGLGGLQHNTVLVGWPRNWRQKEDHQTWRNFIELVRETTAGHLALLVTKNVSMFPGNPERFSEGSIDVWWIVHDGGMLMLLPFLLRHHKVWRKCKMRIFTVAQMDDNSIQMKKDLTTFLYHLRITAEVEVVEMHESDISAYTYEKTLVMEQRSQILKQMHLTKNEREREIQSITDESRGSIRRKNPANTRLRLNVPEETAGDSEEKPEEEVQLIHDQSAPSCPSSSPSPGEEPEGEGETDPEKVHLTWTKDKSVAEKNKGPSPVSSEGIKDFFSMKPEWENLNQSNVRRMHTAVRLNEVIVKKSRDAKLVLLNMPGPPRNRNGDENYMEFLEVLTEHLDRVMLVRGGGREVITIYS
ROMK mod: ROMK potassium channel modulators, primary screen, cell-based, thallium flux, MLSMR library; ATP-sensitive inward rectifier potassium channel 1 (Homo sapiens), P48048; Tet-inducible ROMK, thallium flux fluorescence; actives lie on both sides; B-score at 10 µM; 130,000 tested, 2% active; AID 1918, 2009;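 active = signal ratio slope over the read window, or its plate-corrected B-score, at least 3 SD from the plate mean, either direction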;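 also: B-score of the F/F0 ratio slope over 7 to 12 s after thallium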
An asterisk follows results filed as active; i = inactive; u = inconclusive; x = no result given.

SMILES | Measles CPE | HSV augment | Arbovirus anti | KCC2 mod | ROMK mod
Cc1n[nH]c(=O)nc1NCc1ccc(Cl)cc1 | 36.3* | i | 4.7 | 0.481 | x
CN(C(=O)c1cc2c(s1)-c1ccccc1S(=O)(=O)C2)c1ccccc1 | x | i | x | 0.743 | -0.454
CC(CN1CCCCC1)NC(=O)c1cc(-c2ccccn2)nc2ccc(Cl)cc12 (centres undefined) | x | i | -10.5 | -0.181 | 0.337
COc1cc(COc2ccc3c(C)c(Cc4ccccc4)c(=O)oc3c2C)cc(OC)c1OC | 28.4* | i | 2.9 | 0.712 | x
Nc1c(S(=O)(=O)c2ccccc2)c2nc3ccccc3nc2n1/N=C/c1cccc(O)c1 | 3.3 | i | -28.7 | 0.228 | x
CCN(c1ccccc1)S(=O)(=O)c1ccc(OC)c(NC(=O)Cn2cnc3c2c(=O)n(C)c(=O)n3C)c1 | x | i | -6.9 | 0.172 | 0.218
COCc1[nH]nc2c1C(c1sccc1C)C(C#N)=C(N)O2 (centres undefined) | 8.8 | x | -4.3 | x | -3.49*
O=C(C1CC(c2ccc(F)cc2)=NO1)N1CCN(Cc2ccccc2)CC1 (centres undefined) | 1.1 | i | 5.0 | x | x
Cc1cc(C)c2nc(/N=C(\N)NC(=O)Nc3ccccc3)nc(C)c2c1 | 20.0 | i | -16.7 | 0.541 | 1.49
O=C(CSc1cccc[n+]1[O-])c1cc2ccccc2o1 | 12.4 | i | -8.3 | 7.19* | -0.0355
CC12CCC(C(=O)N(CSC(=S)N/N=C\c3ccccc3O)C1=O)C2(C)C (centres undefined) | 2.1 | i | -8.3 | 12.7* | -0.191
O=C(CCSc1ccccc1)Nc1nnc(-c2cccs2)o1 | x | x | 3.2 | 2.6 | x
Cc1ccccc1NC(=S)NC(=O)c1cc(-c2ccccc2)nc2ccccc12 | 14.2 | i | 15.1 | 14.3* | x
CCSc1nnc(NC(=O)CSc2nnc(Cc3cccn3C)n2-c2ccc(F)cc2)s1 | 14.4 | x | 33.2* | x | x
CS(=O)(=O)N1CCN(C(=O)C2c3ccccc3Oc3ccccc32)CC1 | 67.1* | i | 5.8 | -0.662 | x
O=C(NNC(=S)Nc1ccccc1)c1ccco1 | 5.1 | i | 9.3 | 1.58 | x
CCCCn1c(SCC(=O)/C(C#N)=C(\C)N)nc2ccccc2c1=O | 19.6 | i | -2.2 | 24* | 2.96*
N#C/C(=C\c1ccc(Cl)cc1)c1nc2ncccc2[nH]1 | 0.5 | i | -22.3 | 0.365 | -2.21
CCc1nc2ccccc2n1Cc1ccccc1F | x | i | -2.8 | -0.199 | -0.469
COc1ccc(OC)c(/C=C(\NC(=O)c2ccccc2)C(=O)N/N=C/c2ccc(C)s2)c1 | 35.3* | i | -2.5 | 1.93 | 0.961
CC1=C(C(=O)OCC2CCCO2)C(c2coc3ccc(C)cc3c2=O)C2=C(CCCC2=O)N1 (centres undefined) | x | i | 3.5 | -0.814 | -0.0022
O=C(CSc1nc2ccccc2c(=O)n1Cc1ccco1)N1CCCCCC1 | 45.2* | i | 2.5 | -1.61 | -2.03
Cc1oc(-c2ccccc2Cl)nc1CSCC(=O)N1CCCC1 | 44.4* | i | 32.7* | x | x
CN(C)c1nc(/C=C(\C#N)C(N)=O)c(Cl)n1-c1ccc(F)cc1 | x | i | 10.5 | -0.00397 | -0.57
CCOc1cccc(C2C(C(=O)c3ccc(C)o3)=C(O)C(=O)N2Cc2ccncc2)c1 (centres undefined) | 3.4 | i | 2.9 | x | x
SMILES | Measles CPE | HSV augment | Arbovirus anti | KCC2 mod | ROMK mod
Cc1ccc(S(=O)(=O)Nc2cccc3ncccc23)s1 | 1.2 | i | -45.6 | 52.1* | -0.0516
CCOc1cc(CNCc2ccncc2)cc(Br)c1OCc1ccc(F)cc1 | 22.7 | i | 2.7 | x | x
COc1ccc(C2C(C#N)=C(C)NC3=C2C(=O)c2ccccc23)cc1 (centres undefined) | 8.9 | i | -12.0 | x | -0.495
CC(C)N1CCN(Cc2ccc(C#CCCO)cc2)CC1CCO (centres undefined) | x | i | -2.6 | 0.347 | -0.0158
S=c1[nH]c(-c2ccccc2)cs1 | x | i | 5.0 | 49.9* | 2.52*
CC1(C)Cc2nc(N3CCOCC3)c(C#N)cc2CO1 | 17.9* | i | 6.6 | 0.0109 | x
CCOC(=O)c1cccc(NC(=O)CSc2nnc(COc3ccccc3)n2CC)c1 | 3.5 | i | -0.3 | -0.268 | x
COc1ccc(-c2cc3cc(OC)c(OC)cc3c(C)n2)cc1 | x | i | x | -0.562 | x
COC(=O)c1ccc(=O)n(-c2ccc(OC)cc2)c1 | 7.0 | i | 2.4 | 8.16* | -0.233
CCc1nc(NCc2ccco2)c2oc3ccccc3c2n1 | 8.6 | i | 7.4 | -2.81 | x
C=CCN(C(=O)C1=NN(C2CCS(=O)(=O)C2)C(=O)CC1)c1nc(-c2ccc([N+](=O)[O-])cc2)cs1 (centres undefined) | x | i | -5.9 | 0.238 | -0.728
CC1(C)CC(=O)C2=C(C1)NC(=O)CC2c1cc(F)ccc1F (centres undefined) | 28.0 | i | 7.1 | 0.561 | 0.738
COC(=O)CCCCCNc1ccc(C(=O)OC)cc1N | 30.2* | i | -1.3 | -1.65 | 0.174
Cc1cc(C(=O)Nc2cccc3ccccc23)n(-c2ccccc2)n1 | x | i | -5.1 | -0.291 | x
C/C(=N\NC(=O)c1ccccc1)c1ccccc1Br | 21.7 | i | 0.2 | 0.78 | -0.4
COc1ccc(/C=N/NC(=O)c2nn(-c3ccccc3)c(=O)c3c(N)scc23)cc1 | 50.6* | i | -7.4 | 0.123 | x
CN(C)c1ccnc(Oc2ccc(Cl)cc2)c1C#N | 6.4 | i | -7.6 | -0.424 | x
COc1ccc(/C=N\NC(=S)SCN2C(=O)C3CCC(C)(C2=O)C3(C)C)cc1 (centres undefined) | 19.2 | u | -4.4 | 14* | x
CCCN1CCC(=NNc2ccc(C(=O)O)cc2)CC1 | x | i | -5.8 | 0.0389 | -0.783
COc1ccc(S(=O)(=O)N2CCC(C(=O)NCC(c3cccs3)N(C)C)CC2)cc1 (centres undefined) | 51.7* | i | -2.2 | 0.667 | x
CCCCNC(=O)c1onc(CSc2ccccc2)c1C(=O)O | 5.6 | i | 11.3 | 0.218 | x
O=c1[nH]c(=O)n(C2CCCCCC2)c(O)c1C=NCc1ccc(F)cc1 | 16.1 | i | 4.0 | -1.03 | x
Cc1c(NC(=O)c2c(N)n(-c3ccccc3)c3nc4ccccc4nc23)c(=O)n(-c2ccccc2)n1C | 59.2* | i | -5.2 | -0.868 | x
CC(C)NC(=O)COC(=O)c1cc(Br)ccc1Cl | 51.6* | i | 4.1 | 0.403 | 0.035
COC(=O)c1sccc1NC(=S)Nc1ccc(OC)cc1 | x | i | 11.5 | 1.11 | -0.345
O=[N+]([O-])c1ccc(NCCNCCOc2nonc2-c2ccccc2)c([N+](=O)[O-])c1 | x | i | 30.4* | 0.16 | 0.0815
COCc1ccc(C(=O)N2CCCC(CCC(=O)NCc3ccccc3F)C2)o1 (centres undefined) | x | i | -15.4 | x | 0.578
CC(=O)c1cc(C(=O)N2CCc3c([nH]c4ccccc34)C2C2CCCCC2)[nH]n1 (centres undefined) | x | i | 4.0 | 0.00916 | x
Cc1cccc(C(=O)NC(=S)N2CCc3ccccc3C2)c1 | 17.2 | i | -4.8 | 125* | 9.07*
O=C(O)[C@@H]1CCCC[C@@H]1C(=O)N1CCc2ccccc2C1CN1C(=O)c2ccccc2C1=O (some centres undefined) | 63.7* | x | -0.9 | x | x
